Measured values reported in PubChem BioAssay (NCATS).
Results filed as inconclusive are left out. Activity calls are given as the source filed them. Calls come from the whole dose curve; as a rule, active = well fitted inhibition curve with a large enough effect; inconclusive = small, poorly fitted or top-dose-only effect; inactive = flat fitted curve, though single readings scatter.

Columns and labels:
Assay in all cases: qHTS profiling for inhibitors of Plasmodium falciparum proliferation (AID 504749); note: nearly all actives have a fitted effect of over 60% in size
Details in all cases: P. falciparum in erythrocytes, SYBR Green DNA, 72 h; series mostly up to 28.7 µM
CP291 = system: CP291
Outline: (§1)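 Quantitative HTS: compounds pinned into medium, infected erythrocytes added (0.3% parasitemia, 2.5% hematocrit), 72 h culture at 37 C under 5% CO2. Saponin/Triton lysis with SYBR Green I, overnight RT, then fluorescence read.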

CP297 = system: CP297
Outline: as §1

CP305 = system: CP305
Outline: as §1

CP325 = system: CP325
Outline: as §1

CP329 = system: CP329
Outline: as §1

DFO2036 = system: DFO2036
Outline: as §1

DIV14 = system: DIV14
Outline: as §1

DIV17 = system: DIV17
Outline: as §1

CP315 = system: CP315
Outline: as §1

CP335 = system: CP335
Outline: as §1

Measured: Potency
Potency is the fitted concentration of half-maximal effect.

O=C(O)c1nc(=O)[nH]c(=O)[nH]1
not listed: CP315 | CP335
inactive: all other assays above

CN1CCN2c3ncccc3Cc3ccccc3C2C1 (configuration not stated)
inactive: CP297 | CP305 | CP315 | CP325 | CP329 | DFO2036

Cc1cc2nc3c(=O)[nH]c(=O)nc-3n(CC(O)C(O)C(O)CO)c2cc1C (configuration not stated)
not listed: DIV14 | DIV17
inactive: all other assays above

N#Cc1c(N(CC(=O)O)CC(=O)O)sc(C(=O)O)c1CC(=O)O
inactive: all assays above

COc1ccnc(CS(=O)c2nc3ccc(OC(F)F)cc3[nH]2)c1OC (configuration not stated)
inactive: all assays above

COc1cc2c(cc1OC)CC(=O)N(CCCN(C)C[C@H]1Cc3cc(OC)c(OC)cc31)CC2
not listed: DIV14 | DIV17
inactive: all other assays above

CN1CC(=O)N2C(Cc3c([nH]c4ccccc34)[C@H]2c2ccc3c(c2)OCO3)C1=O (some centres not stated)
not listed: DIV14 | DIV17
inactive: all other assays above

NS(=O)(=O)c1cc(Cl)c(Cl)c(S(N)(=O)=O)c1
inactive: all assays above

COc1c(C)c2c(c(O)c1CC=C(C)CCC(=O)OCCN1CCOCC1)C(=O)OC2
active: CP291 8.49 µM | CP297 12 µM | CP305 10.7 µM | CP315 13.5 µM | CP325 10.7 µM | CP329 7.57 µM | CP335 8.49 µM | DFO2036 10 µM | DIV14 13.5 µM | DIV17 15.1 µM

CC(C)CN(C[C@@H](O)[C@H](Cc1ccccc1)NC(=O)O[C@H]1CO[C@H]2OCC[C@H]21)S(=O)(=O)c1ccc(N)cc1
not listed: DIV14 | DIV17
inactive: all other assays above

O=C1C(CCC(O)c2ccc(F)cc2)C(c2ccc(O)cc2)N1c1ccc(F)cc1 (configuration not stated)
inactive: all assays above

Fc1ccc(C(c2ccc(F)cc2)N2CCN(CC=Cc3ccccc3)CC2)cc1
active: CP305 13.5 µM | CP335 15.1 µM | DIV14 12 µM | DIV17 13.5 µM

CS(=O)(=O)c1ccc(C2=C(c3ccccc3)C(=O)OC2)cc1
inactive: all assays above

C=C1c2cccc(O)c2C(O)=C2C(=O)[C@@]3(O)C(O)=C(C(N)=O)C(=O)[C@@H](N(C)C)[C@@H]3[C@@H](O)[C@H]12
not listed: CP335
inactive: all other assays above

Clc1ccc(COC(Cn2ccnc2)c2ccc(Cl)cc2Cl)c(Cl)c1 (configuration not stated)
active: CP297 4.05 µM | CP325 5.1 µM | DFO2036 3.16 µM | DIV14 2.28 µM | DIV17 3.61 µM

N#CC(c1ccc(Cl)cc1)c1c(Cl)cc(-n2ncc(=O)[nH]c2=O)cc1Cl (configuration not stated)
not listed: DIV14 | DIV17
inactive: all other assays above
